From PubChem BioAssay (Tox21)
Results filed as inconclusive are left out. Active and inactive are the calls of the source. Unless noted, calls follow the shape of the dose curve; as a rule, active = well fitted curve in the direction sought with a large enough effect in the repeat runs; inconclusive = weak or mixed curves; inactive = no such curve, though single readings can be large; an effect the other way counts as inactive or inconclusive.

Tests used:
[1] = qHTS assay for small molecule agonists of the p53 signaling pathway (AID 651631; calls by dose curve; also: nearly all actives have a fitted effect of over 15% in size)
Summary of the method: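 We treat p53RE-bla HCT-116 cells with compounds for 16 h at 37 °C, add LiveBLAzer B/G FRET substrate for 2 h at room temperature, and measure fluorescence intensity.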

[2] = qHTS assay for small molecules that induce genotoxicity in human embryonic kidney cells expressing luciferase-tagged ATAD5 (AID 651632); also: nearly all actives have a fitted effect of over 15% in size
Summary of the method: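 A rise in luciferase signal from ATAD5-tagged HEK293T cells marks genetic stress. Cells were exposed to compounds for 16 hr at 37C, 5% CO2, then luciferase was quantified after a 30 min room-temperature incubation with Amplite.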

[3] = qHTS assay for small molecule agonists of the p53 signaling pathway - cell viability (AID 651633; calls by dose curve;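 also: p53RE-bla HCT reporter cells with a stable beta-lactamase p53 reporter; series mostly up to about 83 µM; nearly all actives have a fitted effect of over 30% in size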)
Summary of the method: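 Viability counter-read: CellTiter-Glo luminescence (30 min, room temperature) in the same p53RE-bla plates. These plates had been exposed to compounds for 16 h at 37 C.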

[4] = qHTS assay for small molecules that induce genotoxicity in human embryonic kidney cells expressing luciferase-tagged ATAD5 - cell viability (AID 651634; calls by dose curve; also: nearly all actives have a fitted effect of over 25% in size)
Summary of the method: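 Cytotoxicity counter-readout: after 15.5 hr compound treatment at 37C, live-cell protease activity in ATAD5-luciferase HEK293T cells measured by CellTiter-Fluor fluorescence, 30 min development at 37C.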

[5] = qHTS assay for small molecule disruptors of the mitochondrial membrane potential - cell viability (AID 720634; calls by dose curve;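 also: human HepG2 liver cancer cells; series mostly up to about 83 µM; nearly all actives have a fitted effect of over 20% in size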)
Summary of the method: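 Cytotoxicity was quantified from ATP content by CellTiter-Glo luminescence in the same wells as the MMP dye read-out. HepG2 (2,000 cells/well) were plated overnight and exposed to compounds for 1 hr at 37 C.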

[6] = qHTS assay for small molecule disruptors of the mitochondrial membrane potential (AID 720635); also: potency is read from the fitted curve at half-maximal effect
Summary of the method: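 Mitochondrial membrane potential tracked with Mito-MPS dye, red aggregates (ex 540/em 590 nm) against green monomers (ex 490/em 535 nm). Compound treatment 1 hr at 37C, dye 30 min in HepG2.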

[7] = qHTS assay to test for compound auto fluorescence at 590 nm (red) in HepG2 cells (AID 720674)
Summary of the method: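 We screened compounds on adherent HepG2 cells, incubating them for an hour at 37 C in 5% CO2 before reading emission at 590 nm under 540 nm excitation; values reflect equivalence to Rose Bengal sodium fluorescence.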

[8] = qHTS assay to test for compound auto fluorescence at 535 nm (green) in HepG2 cells (AID 720675)
[9] = qHTS assay to test for compound auto fluorescence at 460 nm (blue) in HEK293 cells (AID 720678)
Summary of the method: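 Blue read-out at excitation 405 nm and emission 460 nm follows overnight compound exposure of HEK293 cells at 37C in 5% CO2. Activity is given as auto fluorescence equivalency to triamterene.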

[10] = qHTS assay to test for compound auto fluorescence at 590 nm (red) in HEK293 cells (AID 720679)
Summary of the method: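 Red channel, Ex/Em 540/590nm; signal expressed as equivalency to Rose Bengal sodium. HEK293, 2,000 cells/well, 10% dialyzed FBS; 23 nL compound pinned after 4-5 hr attachment; overnight 37C/5% CO2 before reading.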

[11] = qHTS assay to test for compound auto fluorescence at 535 nm (green) in HEK293 cells (AID 720680)
[12] = qHTS assay to test for compound auto fluorescence at 460 nm (blue) in HEK293 cell free culture (AID 720681)
Summary of the method: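 Blue fluorescence (Ex 405/Em 460 nm, triamterene-equivalent) was read immediately after pin transfer of compound or DMSO into medium (DMEM, 10% FBS) without cells.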

[13] = qHTS assay to test for compound auto fluorescence at 535 nm (green) in HEK293 cell free culture (AID 720682)
Summary of the method: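 Green-channel intensity (Ex/Em 485/535 nm) was recorded from compound-treated wells containing only DMEM with 10% FBS. Fluorescein provided the equivalency standard.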

[14] = qHTS assay to test for compound auto fluorescence at 590 nm (red) in HEK293 cell free culture (AID 720683)
Summary of the method: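 Red-channel autofluorescence of compounds in culture medium (DMEM, 10% FBS), no cells, measured at 540/590 nm. Rose Bengal sodium is the reference fluorophore for equivalence.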

[15] = qHTS assay to test for compound auto fluorescence at 590 nm (red) in HepG2 cell free culture (AID 720684)
Summary of the method: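 No cells present: MEM + 10% FBS only. Compound pinned in, red label read (540/590 nm). Activity = fluorescence equivalent to Rose Bengal sodium.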

[16] = qHTS assay to test for compound auto fluorescence at 460 nm (blue) in HepG2 cell free culture (AID 720685)
Summary of the method: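 Cell-free plates of MEM plus 10% FBS received 23 nL compound or DMSO vehicle; blue-channel (405/460 nm) intensity scored against triamterene as reference fluorophore.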

[17] = qHTS assay to test for compound auto fluorescence at 535 nm (green) in HepG2 cell free culture (AID 720686)
[18] = qHTS assay to test for compound auto fluorescence at 460 nm (blue) in HepG2 cells (AID 720687)
Summary of the method: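 Blue-channel autofluorescence (Ex/Em 405/460 nm, triamterene-equivalent) was measured after 1 hr compound exposure at 37 C, 5% CO2. Cells were HepG2, plated overnight at 37 C in MEM plus 10% FBS.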

[19] = target: Glucocorticoid receptor (Homo sapiens) (UniProt P04150); test: qHTS assay to identify small molecule agonists of the glucocorticoid receptor (GR) signaling pathway (AID 720691; active = well fitted activation curve with a large enough effect in the signal ratio in the repeat runs, not every such curve was filed as active; the % refers to the signal ratio)
Glucocorticoid receptor (Homo sapiens), sequence (P04150 whole entry, looked up): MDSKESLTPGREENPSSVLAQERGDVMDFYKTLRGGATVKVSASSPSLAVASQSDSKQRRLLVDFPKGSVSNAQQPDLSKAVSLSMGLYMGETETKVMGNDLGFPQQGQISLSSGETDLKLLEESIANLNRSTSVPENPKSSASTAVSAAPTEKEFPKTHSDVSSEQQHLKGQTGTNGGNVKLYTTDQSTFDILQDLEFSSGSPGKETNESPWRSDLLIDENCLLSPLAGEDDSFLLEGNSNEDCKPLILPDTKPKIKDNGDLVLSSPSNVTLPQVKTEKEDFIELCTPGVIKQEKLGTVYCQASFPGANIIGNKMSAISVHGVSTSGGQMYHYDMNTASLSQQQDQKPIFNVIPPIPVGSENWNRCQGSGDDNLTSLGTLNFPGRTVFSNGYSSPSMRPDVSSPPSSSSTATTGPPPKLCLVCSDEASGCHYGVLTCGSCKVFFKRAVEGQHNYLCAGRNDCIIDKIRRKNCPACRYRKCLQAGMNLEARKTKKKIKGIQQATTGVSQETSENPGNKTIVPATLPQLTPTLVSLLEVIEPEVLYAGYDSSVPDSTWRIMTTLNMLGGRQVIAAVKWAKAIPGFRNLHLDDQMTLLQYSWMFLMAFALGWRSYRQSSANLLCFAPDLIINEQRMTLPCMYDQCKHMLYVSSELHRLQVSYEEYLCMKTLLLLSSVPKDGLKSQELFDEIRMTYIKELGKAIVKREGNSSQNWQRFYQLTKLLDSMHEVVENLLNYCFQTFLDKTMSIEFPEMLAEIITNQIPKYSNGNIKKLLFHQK
Summary of the method: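 Agonist-mode qHTS in HeLa cells stably expressing a glucocorticoid-response-element beta-lactamase reporter. Fluorescence intensity read with FRET substrate (2 h, room temperature) after 18 h compound treatment at 37 C.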

[20] = target: Glucocorticoid receptor (Homo sapiens) (UniProt P04150); test: qHTS assay to identify small molecule antagonists of the glucocorticoid receptor (GR) signaling pathway (AID 720692; active = well fitted inhibition curve with a large enough effect in the signal ratio in the repeat runs, not every such curve was filed as active; the % refers to the signal ratio)
Summary of the method: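 Inhibition of dexamethasone-driven (5 nM final) beta-lactamase expression was measured in GRE-reporter HeLa cells over 18 h at 37C. Fluorescence was read after 2 h with the B/G FRET substrate at room temperature.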
% is scaled to controls: 0 for no effect and ±100 for the full control effect.

CC(=O)OC(C)OC(C)=O
inactive: Potency [1] | Potency [2] | Potency [3] | Potency [4] | Potency [5] | Potency [6] | outcome [7] | outcome [8] | outcome [9] | outcome [10] | outcome [11] | outcome [12] | outcome [13] | outcome [14] | outcome [15] | outcome [16] | outcome [17] | outcome [18] | Potency [19] | Potency [20]

Cc1c(C(=O)NCCO)[n+](=O)c2ccccc2n1[O-]
inactive: Potency [1] | Potency [2] | Potency [3] | Potency [4] | Potency [5] | Potency [6] | outcome [7] | outcome [8] | outcome [9] | outcome [10] | outcome [11] | outcome [12] | outcome [13] | outcome [14] | outcome [15] | outcome [16] | outcome [17] | outcome [18] | Potency [19] | Potency [20]

OCc1c2ccccc2cc2ccccc12
inactive: Potency [1] | Potency [2] | Potency [3] | Potency [4] | Potency [5] | outcome [7] | outcome [8] | outcome [9] | outcome [10] | outcome [11] | outcome [12] | outcome [13] | outcome [14] | outcome [15] | outcome [16] | outcome [17] | outcome [18]
active: Potency [6] 30.7 µM

CCC(=O)O[C@]1(C(=O)SCF)[C@H](C)C[C@H]2[C@@H]3C[C@H](F)C4=CC(=O)C=C[C@]4(C)[C@@]3(F)[C@@H](O)C[C@@]21C
inactive: Potency [1] | Potency [2] | Potency [3] | Potency [4] | Potency [5] | fluorescence, relative to Rose Bengal [7] -0.521% [at 18.6 µM] | fluorescence, % of fluorescein control [8] 0.0108% [at 18.6 µM] | fluorescence, % of triamterene [9] 0.0153% [at 18.6 µM] | fluorescence, % of fluorescent control [10] -0.0536% [at 18.6 µM] | fluorescence, % of fluorescein [11] 0.0173% [at 18.6 µM] | fluorescence, % of fluorescent control [12] 0.0707% [at 18.6 µM] | activity change [13] 0.0558% [at 18.6 µM] | fluorescence, % of fluorescent control [14] -0.193% [at 18.6 µM] | fluorescence, % of Rose Bengal [15] 0.622% [at 18.6 µM] | fluorescence, % of fluorescent control [16] 0.0563% [at 18.6 µM] | fluorescence, % of fluorescein control [17] 0.0971% [at 18.6 µM] | fluorescence, % of fluorescent control [18] -0.137% [at 18.6 µM]
active: Potency [6] 7.17 µM

CC(C)c1ccccc1
inactive: Potency [1] | Potency [2] | Potency [3] | Potency [4] | Potency [5] | Potency [6] | outcome [7] | outcome [8] | outcome [9] | outcome [10] | outcome [11] | outcome [12] | outcome [13] | outcome [14] | outcome [15] | outcome [17] | outcome [18] | Potency [19] | Potency [20]

CCN(O)CC
inactive: Potency [1] | Potency [2] | Potency [3] | Potency [4] | Potency [5] | Potency [6] | outcome [7] | outcome [8] | outcome [9] | outcome [10] | outcome [11] | outcome [12] | outcome [13] | outcome [14] | outcome [15] | outcome [17] | outcome [18]
